Among the test systems are MARK4; MAST1; MELK; MERTK.
Holding throughout (conditions): concentration: 1 μM, replicates: in singlicate; n = 1
For a further assay, the system named is T1, MEK1.
T1 construct: gene MAP2K1

Another assay has as its system T2, MEK2.
T2 construct: gene MAP2K2

The subject of another assay is T3, MEK3.
T3 construct: gene MAP2K3

The test system of a further assay is T4, MEK4.
T4 construct: gene MAP2K4

For another assay, the system named is T5, MEK5.
T5 construct: gene MAP2K5

The test system of another assay is T6, MEK6.
T6 construct: gene MAP2K6
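Further: KINOMEscan kinase panel screen.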

On to `COc1cc(Nc2ccnc3ccc(C(F)(F)F)cc23)cc(OC)c1OC` [GW577382], for which the “%Inh” value in the assay on MARK4 was found to be 11%; in the assay on MAST1 it was 4%; in the assay with MEK1, 14%; in the assay with MEK2, 0%; in the assay with MEK3, 0%; in the assay on MEK4, 32%. Also, the “%Inh” value is listed as 50% with MEK5, 0% in the assay with MEK6, 13% in the assay with MELK and 27% in the assay on MERTK.
Consider `O=C(NCCNc1ccnc(Nc2ccc(F)cc2)n1)Nc1ccc2c(c1)OCO2` [GSK1379882], for which the “%Inh” value is 0% in the assay on MARK4; 4% in the assay with MAST1; 9% in the assay with MEK1; 19% with MEK2; 4% in the assay on MEK3; 10% with MEK4. Also, the “%Inh” value came to 9% with MEK5, 8% in the assay with MEK6, 8% in the assay on MELK and 0% with MERTK.
As to `Nc1n[nH]c2ncc(-c3ccccc3)cc12` [SB-517081], the “%Inh” value turned out to be 0% in the assay on MARK4; 0% with MAST1; 0% in the assay on MEK1; 1% in the assay with MEK2; 0% with MEK3; 0% in the assay on MEK4. Moreover, the “%Inh” value with MEK5 is 85%; in the assay with MEK6, 4%; with MELK it was 0%; in the assay with MERTK, 0%.
As for `Nc1nc(-c2ccccc2F)c(-c2ccnc3ccccc23)s1` [GW560459], the “%Inh” value was determined as 0% in the assay on MARK4; 0% in the assay on MAST1; 0% in the assay on MEK1; 0% in the assay with MEK2; 0% with MEK3; 40% in the assay with MEK4. Also, the “%Inh” value was determined as 50% in the assay with MEK5, 5% in the assay with MEK6, 0% in the assay with MELK and 0% with MERTK.
Turning to `Cc1c(Cn2c(C)nn3c(=O)cc(N4CCO[C@H](C)C4)nc23)cccc1C(F)(F)F` [GSK2373690], the “%Inh” value with MARK4 turned out to be 0%; in the assay with MAST1, 0%; in the assay on MEK1 it was 0%; in the assay with MEK2, 0%; with MEK3, 0%; with MEK4, 12%. The “%Inh” value was determined as 1% with MEK5, 0% in the assay with MEK6, 0% in the assay on MELK and 14% in the assay on MERTK.
As for `O=c1cc(N2CCOCC2)nc2n(Cc3ccc(F)c(Cl)c3)ccn12` [GSK2297099], the “%Inh” value was determined as 0% with MARK4; 0% with MAST1; 0% in the assay with MEK1; 0% in the assay with MEK2; 0% with MEK3; 5% with MEK4. Besides, the “%Inh” value was found to be 1% with MEK5, 14% in the assay on MEK6, 0% in the assay on MELK and 0% in the assay on MERTK.
`Cc1ccc(Oc2ccc(Nc3ncnc4cc[nH]c34)cc2C)cn1`: the “%Inh” value in the assay with MARK4 came out at 19%; in the assay on MAST1, 49%; with MEK1 it was 37%; with MEK2, 25%; with MEK3 it was 0%; in the assay with MEK4, 0%. Also, the “%Inh” value in the assay on MEK5 is given as 99.7%; in the assay with MEK6, 9%; with MELK it was 0%; in the assay on MERTK, 0%.
Turning to `COc1cccc(C2=C(Nc3cccc(C(=O)O)c3)C(=O)NC2=O)c1` [SB-390770], the “%Inh” value in the assay on MARK4 worked out at 23%; with MAST1, 35%; in the assay with MEK1, 0%; with MEK2, 10%; in the assay on MEK3 it was 0%; in the assay with MEK4, 16%. Moreover, the “%Inh” value in the assay with MEK5 was determined as 4%; in the assay on MEK6, 0%; with MELK, 21%; with MERTK it was 3%.
Consider `O=C(NCc1cccs1)c1cc(C(=O)c2c(Cl)cccc2Cl)c[nH]1` [GW823670], for which the “%Inh” value in the assay with MARK4 is recorded as 0%; with MAST1, 0%; in the assay with MEK1, 4%; with MEK2, 25%; in the assay with MEK3, 1%; with MEK4, 0%. Further, the “%Inh” value is given as 7% in the assay with MEK5, 5% with MEK6, 26% in the assay with MELK and 0% in the assay on MERTK.
Take `CC(C)(C)c1ccc(C(=O)Nc2cn3cc(-c4ccccc4)ccc3n2)cc1`: the “%Inh” value in the assay on MARK4 came out at 0%; in the assay with MAST1, 0%; in the assay on MEK1 it was 0%; with MEK2, 45%; in the assay on MEK3, 25%; with MEK4 it was 0%. Besides, the “%Inh” value amounted to 75% in the assay with MEK5, 0% in the assay with MEK6, 0% in the assay with MELK and 0% in the assay with MERTK.
On to `Cn1c(=O)c(F)c(Nc2ccc(I)cc2F)c2c(=O)n(OC[C@H](O)CO)cnc21`, for which the “%Inh” value in the assay with MARK4 was found to be 33%; with MAST1 it was 37%; in the assay on MEK1, 99.6%; in the assay with MEK2, 99.1%; in the assay with MEK3 it was 0%; in the assay with MEK4, 0%. Besides, the “%Inh” value in the assay with MEK5 came to 0%; in the assay on MEK6, 0%; in the assay with MELK it was 13%; with MERTK, 5%.
Take `Nc1n[nH]c2nnc(-c3ccccc3)c(-c3ccccc3)c12` [GW554060]: the “%Inh” value is on record as 0% in the assay on MARK4; 9% in the assay with MAST1; 0% in the assay with MEK1; 0% with MEK2; 5% with MEK3; 14% in the assay on MEK4. Besides, the “%Inh” value amounted to 30% in the assay with MEK5, 0% in the assay on MEK6, 18% in the assay on MELK and 0% with MERTK.
Turning to `Fc1cccc(CSc2nnc(-c3ccc4c(c3)CCO4)o2)c1`, the “%Inh” value in the assay on MARK4 came to 0%; in the assay on MAST1, 0%; in the assay on MEK1, 3%; with MEK2, 5%; with MEK3, 6%; with MEK4, 5%. Moreover, the “%Inh” value turned out to be 14% in the assay on MEK5, 0% in the assay with MEK6, 0% in the assay on MELK and 2% in the assay on MERTK.
As for `COc1cc(Nc2nccc(N3CCC(NC(=O)C4COc5ccccc5O4)C3)n2)cc(OC)c1OC` (centres unmarked) [GSK1379761], the “%Inh” value with MARK4 turned out to be 0%; with MAST1 it was 0%; with MEK1, 25%; in the assay with MEK2 it was 0%; with MEK3, 0%; with MEK4, 0%. The “%Inh” value is on record as 97.2% in the assay with MEK5, 0% in the assay on MEK6, 11% in the assay on MELK and 36% in the assay with MERTK.
With `FC(F)(F)c1ccc(-c2ncn(CCCN3CCOCC3)c2-c2ccncc2)cc1` [SB-217780], the “%Inh” value in the assay with MARK4 turned out to be 20%; in the assay with MAST1 it was 23%; with MEK1 it was 0%; in the assay on MEK2, 0%; in the assay on MEK3 it was 27%; in the assay on MEK4, 3%. The “%Inh” value with MEK5 was 33%; with MEK6 it was 0%; with MELK it was 2%; with MERTK, 0%.
As for `Cc1nnc(-c2ccc(C)c(-c3ccc(C(=O)O)cc3)c2)o1` [GW608005], the “%Inh” value in the assay on MARK4 worked out at 21%; with MAST1, 0%; with MEK1, 0%; with MEK2, 0%; in the assay with MEK3 it was 0%; in the assay on MEK4 it was 14%. Also, the “%Inh” value in the assay with MEK5 is recorded as 0%; in the assay with MEK6, 0%; in the assay with MELK, 0%; with MERTK, 25%.
In the case of `COc1cccc(-n2cnc3c(N)ncnc32)c1` [SKF-97416], the “%Inh” value with MARK4 is reported as 0%; in the assay with MAST1 it was 59%; in the assay on MEK1, 12%; in the assay with MEK2 it was 12%; in the assay with MEK3, 43%; in the assay on MEK4 it was 36%. Besides, the “%Inh” value was found to be 80% in the assay with MEK5, 18% in the assay on MEK6, 0% with MELK and 0% in the assay on MERTK.

These data come from paper PMC5540273 (PLoS ONE, 2017).
